From the supplement of paper PMC10646978
± gives the standard deviation.

What was measured:
Settings in all cases: modulator concentration 10 µM
[1] = system: RAW-Dual (murine macrophage reporter line); experiment: NF-kB reporter (SEAP) activity fold change vs agonist alone; higher = enhanced NF-kB activity
Outline: (§1)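 RAW-Dual murine macrophage reporter cells were plated at 50 000 per well in 384-well plates, pin-transferred compound to 10 μM final, and pre-incubated for 1 hour at 37 °C before a PRR agonist was added and the cells incubated overnight. NF-κB activity was read from supernatant SEAP with QUANTI-Blue at 620 nm absorbance, and IRF activity from Lucia luciferase with QUANTI-Luc by luminescence. Each signal was expressed as fold change by dividing by the mean agonist-only control on the same plate. Two replicate plates were averaged, with errors obtained by propagation.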

[2] = system: RAW-Dual (murine macrophage reporter line); experiment: IRF reporter (Lucia luciferase) activity fold change vs agonist alone; higher = enhanced IRF activity
Outline: as §1

[3] = system: RAW-Dual (murine macrophage reporter line); experiment: viability score (confluency relative to resting cells, overnight) (fraction); higher = more viable, active = viable (0.7 or more)
Outline: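 In 384-well plates, RAW-Dual macrophages received compound at a final 10 μM overnight. Two confluency masks were then made with IncuCyte software from IncuCyte images of all imaged wells. The viability score is defined as confluency relative to resting cells. Passing the cutoff required both masks to lie above 70% of resting cells.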

[4] = agonist: CpG ODN 1826 0.5 ug/mL

SMILES	NF-kB reporter [1, 4]	NF-kB reporter ([1]; agonist: LPS 0.1 ug/mL)	NF-kB reporter ([1]; agonist: MPLA […])	IRF reporter ([2]; agonist: 3'3'-cGAMP 10 ug/mL)	IRF reporter ([2]; agonist: LPS 0.1 ug/mL)	IRF reporter ([2]; agonist: MPLA […])	viability score [3]
CC(=O)N=c1sc(S(N)(=O)=O)nn1C [Prestw-802]	1.06 ± 0.11	0.991 ± 0.098	1.02 ± 0.12	0.986 ± 0.031	1.26 ± 0.15	1.39 ± 0.19	1.03 (active)
CN1CCN(CCOc2cc(OC3CCOCC3)c3c(Nc4c(Cl)ccc5c4OCO5)ncnc3c2)CC1	0.135 ± 0.02	1.48 ± 0.29	1.99 ± 0.11	0.395 ± 0.012	0.597 ± 0.13	0.983 ± 0.17	0.886 (active)
CCN(CC)CCNC(=O)c1ccc(N)cc1.Cl	0.962 ± 0.14	0.935 ± 0.4	0.887 ± 0.052	0.952 ± 0.029	1.29 ± 0.3	1.29 ± 0.097	0.993 (active)
N#CCCN(C1CCCCC1)S(=O)(=O)c1cccc2nsnc12	1.05 ± 0.083	0.826 ± 0.051	1.73 ± 0.58	0.867 ± 0.048	1.33 ± 0.077	1.28 ± 0.15	1.01 (active)
Cc1cnc(NC(=O)C2=C(O)c3ccccc3S(=O)(=O)N2C)s1	1.24 ± 0.18	1.06 ± 0.41	0.953 ± 0.066	0.927 ± 0.036	1.15 ± 0.29	0.987 ± 0.089	1.01 (active)
Cn1nc2c(c1CNS(=O)(=O)CCC(F)(F)F)CCC2	0.93 ± 0.077	0.805 ± 0.064	1.17 ± 0.15	1.01 ± 0.049	1.32 ± 0.2	1.41 ± 0.49	0.981 (active)
CC(=NNC(=O)CSc1nc2ccccc2n1Cc1ccccc1)c1ccc(Cl)cc1	0.846 ± 0.068	0.923 ± 0.089	1 ± 0.1	0.979 ± 0.046	1.4 ± 0.081	1.36 ± 0.16	1.02 (active)
CCOC(=O)C1=C(N)OC(C)=C(C(=O)OC)C1c1cccnc1 (stereo not given)	1.16 ± 0.085	1.11 ± 0.081	1.16 ± 0.074	1.21 ± 0.04	1.12 ± 0.12	1.09 ± 0.095	0.988 (active)
OCCN1CCN(CC/C=C2/c3ccccc3Sc3ccc(Cl)cc32)CC1 [Prestw-998]	0.395 ± 0.067	0.914 ± 0.093	1.36 ± 0.26	0.303 ± 0.008	1.85 ± 0.3	2.43 ± 0.28	0.624 (inactive)
C=CCn1c(S)nnc1-c1cc(OC)c(OC)c(OC)c1	0.986 ± 0.076	1.05 ± 0.084	0.988 ± 0.11	0.97 ± 0.041	1.14 ± 0.18	1.08 ± 0.12	1.03 (active)
O=C(C=Cc1ccccc1)NC(NC(=S)Nc1cccc(O)c1)C(Cl)(Cl)Cl (stereo not given)	0.835 ± 0.074	0.803 ± 0.1	0.972 ± 0.099	0.737 ± 0.024	1.25 ± 0.23	1.3 ± 0.28	1.03 (active)
COc1cc(C=C(C#N)c2nc3ccccc3[nH]2)cc(Cl)c1O	1.23 ± 0.07	1.05 ± 0.09	0.992 ± 0.029	1.09 ± 0.039	1.06 ± 0.061	1.07 ± 0.14	0.998 (active)
Cc1sccc1-c1csc(Nc2cccnc2)n1.Cl	0.603 ± 0.028	0.918 ± 0.075	1.16 ± 0.21	0.6 ± 0.029	1.19 ± 0.23	1.62 ± 0.53	0.902 (active)
COc1ccc(C2C3=C(CC(c4ccccc4)CC3=O)Nc3ccccc3N2C(=O)C(C)C)cc1OC (stereo not given)	1.02 ± 0.089	1.05 ± 0.063	1.01 ± 0.071	1.02 ± 0.025	1.56 ± 0.21	1.2 ± 0.087	1.01 (active)
O=C(Nc1cccnc1)c1ccc(OC2CCOCC2)nc1	1.08 ± 0.37	0.97 ± 0.06	1 ± 0.063	0.912 ± 0.046	1.05 ± 0.13	1.3 ± 0.14	0.99 (active)
O=C1NC(=O)C(=Cc2ccc(-c3cccc(Cl)c3)o2)S1	0.774 ± 0.36	0.761 ± 0.064	0.776 ± 0.064	0.747 ± 0.032	1.13 ± 0.14	1.2 ± 0.16	0.943 (active)
Nc1ncnc2c1ncn2[C@@H]1O[C@H](COP(=O)(O)O)[C@@H](O)[C@H]1O [Prestw-356]	1.37 ± 0.16	1.09 ± 0.11	1.23 ± 0.12	1.32 ± 0.069	1.21 ± 0.16	1.36 ± 0.28	1.03 (active)
O=C1OC(c2ccc3ccccc3c2)=NC1=Cc1ccc(Br)c([N+](=O)[O-])c1	0.963 ± 0.15	0.878 ± 0.08	0.896 ± 0.1	0.861 ± 0.04	1.16 ± 0.11	1.19 ± 0.24	0.998 (active)

SMILES	NF-kB reporter [1, 4]	NF-kB reporter ([1]; agonist: LPS 0.1 ug/mL)	NF-kB reporter ([1]; agonist: MPLA […])	IRF reporter ([2]; agonist: 3'3'-cGAMP 10 ug/mL)	IRF reporter ([2]; agonist: LPS 0.1 ug/mL)	IRF reporter ([2]; agonist: MPLA […])	viability score [3]
Cc1nnc(NC(=O)c2ccccc2C(=O)O)s1	0.982 ± 0.13	0.969 ± 0.063	0.983 ± 0.051	1.11 ± 0.28	1.01 ± 0.055	1.04 ± 0.085	0.998 (active)
Cc1ccc(-c2cc(-c3ccccc3)nc(NN=Cc3ccc(F)cc3)n2)cc1	0.961 ± 0.17	1.23 ± 0.1	0.988 ± 0.13	1.02 ± 0.051	1.15 ± 0.11	1.48 ± 0.27	0.959 (active)
CCCC1=NN2C(=N)C(=Cc3ccc(OCc4ccc(F)cc4)c(OCC)c3)C(=O)N=C2S1	0.992 ± 0.1	1.03 ± 0.057	0.97 ± 0.084	0.965 ± 0.04	1.59 ± 0.17	1.19 ± 0.073	1.01 (active)
CCCOc1ccc(C2NC(=O)NC(C)=C2C(=O)OC(C)C(C)(C)C)cc1OC (stereo not given)	0.557 ± 0.033	1.04 ± 0.063	0.746 ± 0.052	0.478 ± 0.016	0.722 ± 0.077	0.656 ± 0.061	0.96 (active)
Clc1ccc(C=NNc2cc(N3CCCC3)nc(N3CCCC3)n2)c(Cl)c1	0.988 ± 0.076	0.983 ± 0.081	0.987 ± 0.1	0.99 ± 0.062	1.21 ± 0.15	1.31 ± 0.25	1.04 (active)
O=C(NCCN1CCN(c2ccc(F)cc2)CC1)c1ccno1	1.04 ± 0.1	0.965 ± 0.077	0.991 ± 0.026	0.982 ± 0.059	0.968 ± 0.072	0.929 ± 0.14	0.999 (active)
O=c1c(-c2ccc(O)cc2)coc2cc(O)cc(O)c12	1.54 ± 0.4	1.01 ± 0.26	1.2 ± 0.079	0.625 ± 0.02	0.76 ± 0.29	0.842 ± 0.1	0.945 (active)
Oc1ccc(C=Cc2cc(O)cc(O)c2)cc1	0.984 ± 0.074	0.848 ± 0.042	1.23 ± 0.029	0.493 ± 0.028	0.48 ± 0.087	0.403 ± 0.084	0.904 (active)
COc1cc(C2Oc3cc(C4Oc5cc(O)cc(O)c5C(=O)C4O)ccc3OC2CO)ccc1O (stereo not given)	1.11 ± 0.083	1.07 ± 0.057	1.13 ± 0.029	0.988 ± 0.082	0.93 ± 0.17	1 ± 0.17	0.981 (active)
COc1cccc2cc(C(=O)NCc3nn(C4CCCC4)c(=O)c4ccccc34)oc12	0.976 ± 0.053	1.1 ± 0.086	0.846 ± 0.096	0.827 ± 0.062	1.2 ± 0.24	0.848 ± 0.39	1.02 (active)
CNC(=O)c1ccc2cc(C3(O)CCn4cncc43)ccc2c1 (stereo not given)	0.99 ± 0.15	0.866 ± 0.28	0.937 ± 0.052	0.932 ± 0.04	0.964 ± 0.22	0.945 ± 0.17	0.995 (active)
O=C(CCCn1c(=O)[nH]c2ccc(Br)cc2c1=O)NCC1CCCO1 (stereo not given)	0.965 ± 0.081	1.05 ± 0.099	0.931 ± 0.043	0.957 ± 0.057	1.04 ± 0.063	0.94 ± 0.25	1.02 (active)
O=C(Nc1ccc([N+](=O)[O-])cc1)Nc1ccc(Cl)cn1	0.838 ± 0.065	0.942 ± 0.074	0.986 ± 0.14	0.893 ± 0.041	1.39 ± 0.1	1.61 ± 0.14	1 (active)
CCOC(=O)C1=C(C)N(c2ccc(OC)cc2)C(=O)C1=Cc1ccc(C(C)C)cc1	0.903 ± 0.067	1.01 ± 0.083	0.804 ± 0.1	0.883 ± 0.03	1.36 ± 0.21	1.33 ± 0.12	0.997 (active)
COc1ccc2oc(=O)c(C(=O)Nc3ccc(C(=O)O)cc3)cc2c1	0.909 ± 0.054	1.02 ± 0.1	0.953 ± 0.08	1.08 ± 0.035	1.17 ± 0.11	0.959 ± 0.13	0.987 (active)
CCC(c1ccc(O)cc1)C(CC)c1ccc(O)cc1 (stereo not given) [Prestw-699]	0.567 ± 0.043	0.883 ± 0.068	1.02 ± 0.1	0.75 ± 0.13	0.84 ± 0.11	1.06 ± 0.16	0.181 (inactive)
Cc1cccc(CN2CCN(C(c3ccccc3)c3ccc(Cl)cc3)CC2)c1.Cl.Cl (stereo not given)	0.289 ± 0.013	0.913 ± 0.1	1.44 ± 0.082	1.35 ± 0.068	1.28 ± 0.27	1.27 ± 0.35	0.272 (inactive)
